{"source": "PubChem BioAssay (EPA / NIEHS)", "note": "Values joined by “and” are separate entries in the source; they are usually repeats but may differ in a detail not shown here. Equal entries are not always repeated. Some compounds were tested as several samples or in several runs, with calls that do not always agree. Active and inactive are the calls of the source. The calls were made as follows: active = hit-call score of the fitted dose curve at least 0.9, where 1 is the maximum; inactive = score below 0.9.", "data": [{"target": "Transcriptional activator Myb (Homo sapiens) (UniProt P10242)", "sequence (P10242 whole entry, looked up)": "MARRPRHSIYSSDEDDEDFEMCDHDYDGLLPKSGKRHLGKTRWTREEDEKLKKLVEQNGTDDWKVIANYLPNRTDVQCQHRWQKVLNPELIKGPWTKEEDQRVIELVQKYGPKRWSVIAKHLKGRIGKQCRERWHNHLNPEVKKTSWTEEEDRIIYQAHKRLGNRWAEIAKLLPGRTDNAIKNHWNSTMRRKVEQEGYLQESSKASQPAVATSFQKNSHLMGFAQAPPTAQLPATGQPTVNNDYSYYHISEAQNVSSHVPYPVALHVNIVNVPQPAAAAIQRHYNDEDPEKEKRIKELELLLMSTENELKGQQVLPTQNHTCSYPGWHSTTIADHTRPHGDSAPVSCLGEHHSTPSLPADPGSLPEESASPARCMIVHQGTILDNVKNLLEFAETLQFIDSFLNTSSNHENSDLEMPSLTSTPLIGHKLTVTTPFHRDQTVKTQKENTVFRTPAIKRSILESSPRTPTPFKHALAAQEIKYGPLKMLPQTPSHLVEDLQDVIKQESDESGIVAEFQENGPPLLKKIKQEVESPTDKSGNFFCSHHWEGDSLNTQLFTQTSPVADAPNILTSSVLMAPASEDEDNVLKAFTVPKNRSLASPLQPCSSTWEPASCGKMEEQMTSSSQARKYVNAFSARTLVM", "assay": "ATG_Myb_CIS: Attagene CIS-FACTORIAL HepG2 Assay for human Myeloblastosis (Myb) Proto-Oncogene Transcription Factor (AID 2282986)", "settings": "HepG2 Attagene CIS-FACTORIAL Myb reporter transcription; actives raise or lower the signal", "in_short": "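HepG2, transient MRTU transfection (cis-element promoters, endogenous TF activity), 24 h compound exposure. Readout: reporter mRNA via RT-PCR, 6-FAM labeling, HpaI digest, capillary electrophoresis. Gain/loss fit vs DMSO.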", "values": [{"smiles": "N#CN=C(N)N", "outcome": "inactive"}, {"smiles": "CCC(=O)C(CC(C)N(C)C)(c1ccccc1)c1ccccc1", "note": "(configuration not stated)", "outcome": "inactive"}, {"smiles": "CCc1ccccc1C", "outcome": "inactive"}, {"smiles": "CCNc1nc(NC(C)(C)C)nc(SC)n1", "outcome": "inactive"}, {"smiles": "CC(C)(C)CC(C)(C)c1ccc(O)cc1", "outcome": "inactive"}, {"smiles": "CCOP(=S)(OCC)SCCS(=O)(=O)CC", "outcome": "inactive"}, {"smiles": "CC(=O)[O][Hg][c]1ccccc1", "outcome": "inactive"}, {"smiles": "CCOP(OCC)OCC", "outcome": "inactive"}, {"smiles": "C=C(C)C#N", "outcome": "inactive"}, {"smiles": "Fc1ccc(C2(Cn3cncn3)OC2c2ccccc2Cl)cc1", "note": "(configuration not stated)", "outcome": "inactive"}, {"smiles": "O=C(O)C(F)(F)C(F)(F)C(F)(F)C(F)(F)C(F)(F)C(F)(F)F", "outcome": "inactive"}, {"smiles": "CCC(C)(C)c1ccc(O)c(C(C)(C)CC)c1", "outcome": "inactive"}, {"smiles": "CN(C)N=O", "outcome": "inactive"}, {"smiles": "CCN(CC)C(=O)Cl", "outcome": "inactive"}, {"smiles": "CC1(C)CCC(Cc2ccc(Cl)cc2)C1(O)Cn1cncn1", "note": "(configuration not stated)", "outcome": "inactive"}, {"smiles": "O=C1CCCN1", "outcome": "inactive"}, {"smiles": "CCCCP(CCCC)CCCC", "outcome": "inactive"}, {"smiles": "COS(=O)(=O)c1ccc(C)cc1", "outcome": "inactive"}, {"smiles": "Clc1ccc(C2(Cn3cncn3)CC(Br)CO2)c(Cl)c1", "note": "(configuration not stated)", "outcome": "inactive"}, {"smiles": "CC(=O)OC(c1ccccc1)C(Cl)(Cl)Cl", "note": "(configuration not stated)", "outcome": "inactive"}, {"smiles": "CC(=[OH+])/C=C(/C)[O-].CC(=[OH+])/C=C(/C)[O-].CC(=[OH+])/C=C(/C)[O-].[Fe]", "outcome": "inactive"}, {"smiles": "CC(C)(c1ccccc1)c1ccc(O)c(C(C)(C)c2ccccc2)c1", "outcome": "inactive"}, {"smiles": "c1cc[c]([Hg][c]2ccccc2)cc1", "outcome": "inactive"}, {"smiles": "O=C(Cl)c1ccc(Cl)cc1", "outcome": "inactive"}, {"smiles": "C[C@@H]1C[C@@H]([C@H](O)CC2CC(=O)NC(=O)C2)C(=O)[C@@H](C)C1", "outcome": "inactive"}, {"smiles": "O=C1C2(Cl)C3(Cl)C4(Cl)C(Cl)(Cl)C5(Cl)C3(Cl)C1(Cl)C5(Cl)C24Cl", "note": "(configuration not stated)", "outcome": "inactive"}, {"smiles": "Cl/C=C\\C[N+]12CN3CN(CN(C3)C1)C2", "outcome": "inactive"}, {"smiles": "ClCc1cccnc1", "outcome": "inactive"}, {"smiles": "ClC1(Cl)C2(Cl)C3(Cl)C4(Cl)C(Cl)(Cl)C5(Cl)C3(Cl)C1(Cl)C5(Cl)C24Cl", "note": "(configuration not stated)", "outcome": "inactive"}, {"smiles": "ClC1=C(Cl)[C@]2(Cl)[C@@H]3[C@@H](Cl)[C@@H](Cl)C[C@@H]3[C@@]1(Cl)C2(Cl)Cl", "outcome": "inactive"}, {"smiles": "CN(C)P(=O)(N(C)C)N(C)C", "outcome": "inactive"}, {"smiles": "CCN1CCC2(CC1)COc1cc3c(cc12)N(C(=O)c1ccc(-c2ccc(-c4nnc(C)o4)cc2C)cc1)CC3", "outcome": "inactive"}, {"smiles": "O=C(O)C(F)(F)C(F)(F)C(F)(F)C(F)(F)C(F)(F)C(F)(F)C(F)(F)C(F)(F)C(F)(F)C(F)(F)F", "AC50": "154 µM (active)", "outcome": "inactive"}, {"smiles": "CC(C)c1ccc(CO)cc1", "outcome": "inactive"}, {"smiles": "CCC(C)c1cccc(C(C)CC)c1O", "note": "(configuration not stated)", "outcome": "inactive"}, {"smiles": "O=C(c1ccccc1)C(Cl)Cl", "outcome": "inactive"}, {"smiles": "COC[C@H](C)N(C(=O)CCl)c1c(C)csc1C", "outcome": "inactive"}, {"smiles": "Oc1cccc2cccnc12", "outcome": "inactive"}, {"smiles": "CC(C)C1CCC(Cc2ccc(Cl)cc2)C1(O)Cn1cncn1", "note": "(configuration not stated)", "outcome": "inactive"}]}, {"target": "Nuclear respiratory factor 1 (Homo sapiens) (UniProt Q16656)", "sequence (Q16656 whole entry, looked up)": "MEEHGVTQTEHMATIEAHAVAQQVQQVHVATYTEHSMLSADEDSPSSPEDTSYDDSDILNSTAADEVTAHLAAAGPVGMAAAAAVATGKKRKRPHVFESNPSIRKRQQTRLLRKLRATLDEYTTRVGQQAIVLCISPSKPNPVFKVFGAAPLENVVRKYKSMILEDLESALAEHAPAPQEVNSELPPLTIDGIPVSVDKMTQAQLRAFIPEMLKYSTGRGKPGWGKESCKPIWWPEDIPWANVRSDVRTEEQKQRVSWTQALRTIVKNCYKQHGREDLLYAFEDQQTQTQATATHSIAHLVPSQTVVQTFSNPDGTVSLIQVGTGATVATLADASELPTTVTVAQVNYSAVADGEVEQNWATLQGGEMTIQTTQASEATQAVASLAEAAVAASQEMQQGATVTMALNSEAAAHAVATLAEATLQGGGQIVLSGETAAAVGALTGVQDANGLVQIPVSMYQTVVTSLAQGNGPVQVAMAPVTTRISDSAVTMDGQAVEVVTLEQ", "assay": "ATG_NRF1_CIS: Attagene CIS-FACTORIAL HepG2 Assay for human Nuclear Respiratory Factor 1 (NRF1) Orphan Gene (AID 2282987)", "settings": "HepG2 NRF1 cis-element reporter, Attagene multiplex; actives raise or lower the signal", "in_short": "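Endogenous NRF1-driven reporter transcription measured in transiently transfected human HepG2 liver cells. Readout: reporter mRNA by RT-PCR and capillary electrophoresis with fluorescence detection, 24 h post-dosing. Gain or loss of signal fitted relative to DMSO baseline.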", "values": [{"smiles": "N#CN=C(N)N", "outcome": "inactive"}, {"smiles": "CCNc1nc(NC(C)(C)C)nc(SC)n1", "outcome": "inactive"}, {"smiles": "CC(C)(C)CC(C)(C)c1ccc(O)cc1", "outcome": "inactive"}, {"smiles": "CCOP(=S)(OCC)SCCS(=O)(=O)CC", "outcome": "inactive"}, {"smiles": "CC(=O)[O][Hg][c]1ccccc1", "outcome": "inactive"}, {"smiles": "CCOP(OCC)OCC", "outcome": "inactive"}, {"smiles": "O=C(O)C(F)(F)C(F)(F)C(F)(F)C(F)(F)C(F)(F)C(F)(F)F", "outcome": "inactive"}, {"smiles": "CCC(C)(C)c1ccc(O)c(C(C)(C)CC)c1", "outcome": "inactive"}, {"smiles": "CCN(CC)C(=O)Cl", "outcome": "inactive"}, {"smiles": "CCCCP(CCCC)CCCC", "outcome": "inactive"}, {"smiles": "COS(=O)(=O)c1ccc(C)cc1", "outcome": "inactive"}, {"smiles": "Clc1ccc(C2(Cn3cncn3)CC(Br)CO2)c(Cl)c1", "note": "(configuration not stated)", "AC50": "47 µM (active)"}, {"smiles": "CC(=[OH+])/C=C(/C)[O-].CC(=[OH+])/C=C(/C)[O-].CC(=[OH+])/C=C(/C)[O-].[Fe]", "outcome": "inactive"}, {"smiles": "CC(C)(c1ccccc1)c1ccc(O)c(C(C)(C)c2ccccc2)c1", "AC50": "6.39 µM (active)"}, {"smiles": "O=C(Cl)c1ccc(Cl)cc1", "outcome": "inactive"}, {"smiles": "C[C@@H]1C[C@@H]([C@H](O)CC2CC(=O)NC(=O)C2)C(=O)[C@@H](C)C1", "outcome": "inactive"}, {"smiles": "O=C1C2(Cl)C3(Cl)C4(Cl)C(Cl)(Cl)C5(Cl)C3(Cl)C1(Cl)C5(Cl)C24Cl", "note": "(configuration not stated)", "outcome": "inactive"}, {"smiles": "Cl/C=C\\C[N+]12CN3CN(CN(C3)C1)C2", "outcome": "inactive"}, {"smiles": "ClCc1cccnc1", "outcome": "inactive"}, {"smiles": "ClC1(Cl)C2(Cl)C3(Cl)C4(Cl)C(Cl)(Cl)C5(Cl)C3(Cl)C1(Cl)C5(Cl)C24Cl", "note": "(configuration not stated)", "outcome": "inactive"}, {"smiles": "CCN1CCC2(CC1)COc1cc3c(cc12)N(C(=O)c1ccc(-c2ccc(-c4nnc(C)o4)cc2C)cc1)CC3", "outcome": "inactive"}, {"smiles": "O=C(O)C(F)(F)C(F)(F)C(F)(F)C(F)(F)C(F)(F)C(F)(F)C(F)(F)C(F)(F)C(F)(F)C(F)(F)F", "AC50": "162 µM (active) and 31.1 µM (active)"}, {"smiles": "CC(C)c1ccc(CO)cc1", "outcome": "inactive"}, {"smiles": "CCC(C)c1cccc(C(C)CC)c1O", "note": "(configuration not stated)", "outcome": "inactive"}, {"smiles": "O=C(c1ccccc1)C(Cl)Cl", "AC50": "24.8 µM (active)"}, {"smiles": "COC[C@H](C)N(C(=O)CCl)c1c(C)csc1C", "outcome": "inactive"}, {"smiles": "CC(C)C1CCC(Cc2ccc(Cl)cc2)C1(O)Cn1cncn1", "note": "(configuration not stated)", "outcome": "inactive"}]}]}
